High-throughput results as filed in PubChem.
Only some compounds are listed: those with a hit (about 6.1% of all), similar ones and a draw of the others.
DRD3 agonist: agonists of human D3 dopamine receptor; P35462; D3R DiscoveRx beta-arrestin cells, luminescence, 90 min; max activation, %; 410,000 compounds, 0.58% hits; AID 652048; in the data active = max activation above about 30%; note: 0% is about no effect
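Cells at 1500/well, incubated overnight, then treated with pinned compounds (dopamine as control) for 90 min at 37 degrees C. DiscoveRx reagent added for 30 - 60 minutes at room temperature; luminescence read.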
DRD3 antagonist: antagonists of human D3 dopamine receptor; D3R cells, DiscoveRx beta-arrestin luminescence, antagonist mode; hits give low values; P35462; max response, negative = inhibition, %; 360,000 compounds, 2.5% hits; in the data active = max response below about -50%; inconclusive = no clear call, values can overlap the other calls; note: % is set by controls: 0 for no effect and ±100 for the full control effect
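Cells plated overnight at 1500 cells/well, then exposed to library compounds with dopamine controls for 90 minutes at 37 degrees C. DiscoveRx reagent added for 30–60 minutes at room temperature; luminescence read, quantitative HTS format.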
D1 ag: human D1 receptor agonism | 360,000 compounds, 1% hits | P21728 | activation, % at 2 µM | HEK293 T-REx D1 cells, calcium flux, agonist mode; in the data active = activation above about 30%; note: 0% is about no effect
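Agonism was scored from calcium flux recorded over 180 s (1 read/s) after pintool compound addition, following a 10-cycle baseline. Cells were inducible force-coupled HEK293 TREx D1, plated overnight at 30 C and loaded with no-wash calcium dye.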
ERG-DNA inh: inhibitors of human ERG Ets domain-DNA interaction; fluorescence polarization, His-ERG Ets domain / labelled DNA; P11308; AID 624246; Potency, µM (top dose mostly 76.9 µM), inactives show at the highest dose FP activity, negative = inhibition, hits mostly inhibitors; 370,000 compounds, 0.028% hits; active = well fitted inhibition curve with a large enough effect in the polarisation, with a control signal flat; inconclusive = small, poorly fitted or top-dose-only effect, or effect the other way, or a change in a side signal; inactive = no such curve, though single readings can be large or run the other way; the % refers to the polarisation;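 note: polarization taken with two DNA probes labelled with fluorescein and Texas red; potency is the fitted concentration of half-maximal effect; % of control where 0% means no effect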
Target sequence (P11308 whole entry, looked up, the tested form may be a part): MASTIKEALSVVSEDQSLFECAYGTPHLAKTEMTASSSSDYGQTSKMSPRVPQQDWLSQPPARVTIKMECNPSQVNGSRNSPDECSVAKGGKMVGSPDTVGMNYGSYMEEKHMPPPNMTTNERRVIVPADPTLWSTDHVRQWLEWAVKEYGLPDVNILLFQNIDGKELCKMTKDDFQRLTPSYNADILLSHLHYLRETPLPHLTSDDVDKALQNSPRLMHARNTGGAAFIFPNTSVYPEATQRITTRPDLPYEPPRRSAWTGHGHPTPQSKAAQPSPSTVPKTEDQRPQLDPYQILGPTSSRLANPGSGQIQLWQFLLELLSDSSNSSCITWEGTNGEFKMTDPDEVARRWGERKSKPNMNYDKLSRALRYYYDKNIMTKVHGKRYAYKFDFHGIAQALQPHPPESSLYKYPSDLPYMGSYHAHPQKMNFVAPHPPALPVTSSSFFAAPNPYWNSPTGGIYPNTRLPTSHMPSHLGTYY
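His-tagged ERG Ets domain (1 uM in the protein solution; 300mM KCl, 50mM Tris-HCl, 1mM EDTA, 1mM DTT, pH 7.5) received compound, then a probe mix of 5 nM fluorescein-DNA and 100nM Texas-615-DNA. Fluorescence polarization was read for both dyes.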
D1 antagonist: blocks dopamine activation of the human D1 receptor | HEK293 TREx D1 cells, calcium flux, dopamine EC80; hits give low values | activity change, negative = inhibition, % at 10 µM | 360,000 compounds, 3.2% hits; in the data active = activity change below about -30%; note: % is set by controls: 0 for no effect and ±100 for the full control effect
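Compound effects on dopamine-evoked calcium signalling were measured in tetracycline-induced HEK293 Trex D1 cells. Dopamine at EC80 followed a 180 s compound pre-read, and fluorescence was tracked kinetically for 180 s more.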
D1 PAM: enhances dopamine response at the human D1 receptor; P21728; AID 504651; potentiation, % at 10 µM; 360,000 compounds, 0.036% hits; HEK293 TREx D1 cells, calcium flux, dopamine EC20 potentiation; in the data active = potentiation above about 30%; note: 0% is about no effect
* hit, by the source's call; ? = inconclusive; . = no result shown.

SMILES	DRD3 agonist	DRD3 antagonist	D1 ag	ERG-DNA inh	D1 antagonist	D1 PAM
CCOC(=O)c1c(S(=O)(=O)N2CCCC(C(=O)Nc3cc(C)ccn3)C2)c(C)n(C)c1C (stereo not given)	-11	.	1	-2%	-33*	-2
NC(=O)N/N=C/c1ccc(-c2ccc([N+](=O)[O-])cc2)o1	-1	-7	20	-4%	-4	-7
O=C1c2ccccc2S(=O)(=O)c2cc(N3CCOCC3)ccc21	-2	-2	.	-14%	.	.
O=[N+]([O-])c1ccc(OCC(O)CN2CCN(c3ccccc3F)CC2)cc1 (stereo not given)	59*	-19	5	-3%	-20	-13
Cc1ccc(N2CCN(CC(O)COc3cccc4ccccc34)CC2)cc1 (stereo not given)	4	-23	1	1%	6	10
CCOc1ccc2nc(NC(=O)CS(=O)(=O)c3ccccc3)sc2c1	32*	156	2	8%	-7	-3
COc1ccc2c(c1)OC[C@H]1[C@H]2N2C(=O)c3cc(Cl)ccc3NC(=O)[C@@]2(C)[C@H]1c1ccccc1	-12	?	10	-3%	-5	1
CC(=O)C1=C(O)C(=O)N(CCc2c[nH]c3ccccc23)C1c1cccc(O)c1 (stereo not given)	4	?	-1	10%	0	-1
O=C(Nc1ccc(CN2CCCCC2)cc1)Nc1ccccc1Cl	-28	-52*	14	4%	0	0
O=C(Nc1cccc(F)c1)c1ccc(S(=O)(=O)N2CCCCC2)cc1	-1	1	12	-9%	-43*	-8
CCOc1cc(CNn2cnnc2)ccc1OCC(=O)NC1CCCCC1	-11	-7	-1	-8%	-6	-4
O=C(CCCN1CCOCC1)c1ccc2c(c1)OCCO2	-19	-8	3	.	5	-3
CCCC(=O)Nc1cc(C(=O)NCc2ccccc2)ccc1S(=O)(=O)c1ccc(Cl)cc1	-7	.	5	0%	-1	6
C=CCn1c(C)cc(C(=O)Cn2ncc(Cl)c(Cl)c2=O)c1C	-14	-88*	0	7%	8	-3
Cc1ccc(NC(=S)NC2CC3CCCC(C2)N3Cc2ccco2)cc1 (stereo not given)	-36	-14	41*	-5%	-65*	-3
Cn1cccc1C(=O)OCC(=O)Nc1ccc2[nH]c(=O)[nH]c2c1	1	-11	.	?	.	.
COc1ccc(CNC(=O)COC(=O)CCCOc2ccc(Cl)cc2Cl)cc1	-5	5	31*	-2%	-3	4
COc1ccc(NC(=O)NNC(=O)COc2ccc3cc(Br)ccc3c2)cc1OC	-4	-10	8	-1%	-3	0
Cc1ccc(OCC(=O)N/N=C2/SCC(=O)N2Cc2ccccc2)cc1	4	-22	4	-2%	22	-5
O=C(Nc1ccc(NC(=O)c2ccccc2Br)cc1)c1ccccc1	-1	-5	4	17%	-16	-3
CN(C)S(=O)(=O)c1cccc(NC(=O)CCCc2nc3ccccc3c(=O)[nH]2)c1	-15	-7	4	11%	-1	3
Cc1c(C(c2cccc([N+](=O)[O-])c2O)c2c(C)n(C)n(-c3ccccc3)c2=O)c(=O)n(-c2ccccc2)n1C	-8	-23	1	-12%	2	-6
Cc1ccccc1S(=O)(=O)Cc1ccc(C(=O)NC2CCCCC2C)o1 (stereo not given)	5	5	1	-6%	-17	-6
C=CCS(=O)(=O)N1CCCC(C(=O)c2cccc(Cl)c2)C1 (stereo not given)	-6	-18	1	0%	-23	-2
CCOc1ccccc1C1c2[nH]c3ccccc3c2C[C@H]2C(=O)N(C3CCN(Cc4ccccc4)CC3)CC(=O)N12 (stereo not given in full)	-38	-105*	3	3%	-4	-3
SMILES	DRD3 agonist	DRD3 antagonist	D1 ag	ERG-DNA inh	D1 antagonist	D1 PAM
Cc1occc1-c1nnc(SCC(=O)Nc2nc(C(C)(C)C)cs2)o1	3	8	31*	-1%	.	-3
C=CCN(c1ccccc1)S(=O)(=O)c1cccc(C(=O)Nc2nnc(SCC)s2)c1	22	105	1	-4%	-85*	-12
O=C(C(c1ccccc1)c1ccccc1)N1CCCc2ccccc21	0	-61*	4	-3%	1	-7
CCc1nc(C)c(-c2ccccc2)c(=O)[nH]1	-7	-94*	1	.	-1	-1
OC(C#CCN1CCCCCC1)(c1ccccc1)c1cccnc1 (stereo not given)	-29	-64*	4	12%	-2	-7
COc1ccc(C2CC(c3ccc(Br)cc3)=NN2C(=S)Nc2ccccc2)cc1 (stereo not given)	4	-1	4	-7%	-3	1
CCCCNC(=O)C1(C)CCN1C(=O)c1cccc(OC(C)=O)c1C (stereo not given)	3	9	.	.	.	.
CCN1C(=O)/C(=C/N(C(C)=O)c2ccccc2)N(c2ccccc2)C1=S	-5	-81*	-1	10%	1	-3
Brc1ccc(CN2C3=NCCCN3c3ccccc32)cc1	0	6	30*	3%	-11	-10
Cc1ccc2c(c1)N(C(=O)CCC(=O)N1CCOCC1)CCO2	6	8	3	-6%	-31*	-10
Oc1ccccc1C1=NOC(O)(C(F)F)C1 (stereo not given)	-3	-66*	3	-6%	-24	-10
CCCNS(=O)(=O)c1ccc(Oc2ncc(C(F)(F)F)cc2Cl)cc1	1	-18	46*	-3%	-6	-9
Nc1nc(SCC(=O)NC2CCCCC2)[nH]c(=O)c1-c1ccccc1	10	-20	0	.	-3	11
O=C(NCc1ccccc1Cl)c1cccc2c1C(=O)c1ccc(-c3ccc(OC(F)(F)F)cc3)cc1S2(=O)=O	31*	54	.	-2%	.	.
COc1ccc(-c2noc(-c3ccc(N4CCN(C)CC4)c([N+](=O)[O-])c3)n2)cc1	-15	.	7	0%	-14	-1
COc1ccc(CNS(=O)(=O)NCc2ccccc2)cc1	-3	-7	0	12%	-6	-2
c1ccc(CN2CCN(C(c3ccccc3)c3nnnn3Cc3ccccc3)CC2)cc1 (stereo not given)	-10	0	0	-3%	17	-9
Cc1cc(C)cc(NC(=O)CSc2c(C(C)C)cnc3c2c(=O)n(C)c(=O)n3C)c1	4	.	0	-3%	-2	3
Cc1ccccc1N1CCN(C2CCCN(C(=O)CCC3(C)CC3)C2)CC1 (stereo not given)	-7	-64*	1	1%	2	20
CCN(CC)c1ccc2cc(C(N)=O)c(=O)oc2c1	-1	-3	32*	.	1	2
